# Reference: PubChem BioAssay
# “And” between values parts separate entries of the source, which are not always exact repeats. Equal values may be shown once. The source made the active and inactive calls.
# Test: resazurin metabolic signal in A549 cells – cell-based, resazurin fluorescence, 24 h, PK04 Diversity Set, profiling panel (AID 1171); note: test concentration not given here
# Details: A549 viability, higher = more signal, called active from +8 up or from −8 down
row,SMILES,z-score
1,Cc1ccc(S(=O)(=O)OC[C@@H]2CN3[C@@H](CC[C@@H](C)[C@@H]3c3ccc(Br)cc3)C(=O)O2)cc1,-0.474 (inactive) and 0.371 (inactive)
2,COC(=O)C1=C(C)N(Cc2ccccc2)C2=C(C(=O)c3ccccc3)[C@H](c3ccccc3)[C@@](O)(C(=O)OC)C(=O)N2[C@@H]1c1ccccc1,1.39 (inactive) and -0.344 (inactive)
3,C=CCN(Cc1ccccc1)C(=O)C(c1cccs1)N(C(=O)/C=C\C(=O)O)c1ccc(CCO)cc1 (stereo unspecified),-0.29 (inactive) and -0.14 (inactive)
4,CCOC(=O)[C@H](Cc1ccccc1)NC(=O)CCC1CC(OC(=O)NCc2cccc3ccccc23)CC2(CCCC(COC(=O)NCCCN3CCCC3=O)O2)O1 (stereo partly specified),0.811 (inactive)
5,COC(=O)c1c2oc(c1C(=O)OC)C(=O)N[C@@H](Cc1ccccc1)Cn1cc(nn1)C1(CCCCC1)NC(=O)N[C@H](CO)CC2,0.976 (inactive) and 1.37 (inactive)
6,C=CCN(CCCCC)C(=O)C1N(c2ccc(CCO)cc2)C(=O)C2C(C(=O)O)C3C=CC21O3 (stereo unspecified),-0.792 (inactive) and -0.842 (inactive)
